NLRP3 yeast inh = blocks the NALP3 inflammasome reconstituted in yeast; inhibition, % at 10 µM; Yeast reconstituted NLRP3/ASC/caspase-1, beta-gal luminescence, 24 h; 330,000 compounds, 0.39% hits; AID 2825;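 active = inhibition of 50% or more; inactive = inhibition below 50%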;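 also: plate controls were induced DMSO wells for no effect and uninduced yeast grown without galactose for full effect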
Mot1-301 SUMO = blocks SUMOylation pathway, rescuing yeast Mot1-301 growth | 320,000 compounds, 1% hits | S. cerevisiae Mot1-301 growth rescue, ATP luminescence, 38.5C; percent above DMSO median, 100 means doubled | growth rescue, % at 18.8 µM;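 active = every valid replicate shows activation above 250% relative to neutral control wells; inactive = the rest, any valid replicate at or below 250%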;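 also: OY570 slx delta 5 strain wells were the positive control but not used for scaling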
PolyA inhibitor = inhibitors of polyadenylation in S. cerevisiae; S. cerevisiae SKY197-pL101 polyadenylation reporter, beta-gal luminescence; efflux-impaired pdr1/pdr3 knockout yeast; score 100 = 6 SD above DMSO; activity score, % at 12 µM; 300,000 compounds, 0.02% hits;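 active = lowest replicate activity score at least 50, where 100 means six control SD above control mean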;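 also: yeast exposed to compound for 9 h at 30 °C; higher score means more reporter readthrough which indicates perturbed polyadenylation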
NALP1 yeast inh = inhibitors of NALP1 inflammasome in yeast; S. cerevisiae NALP1/ASC/caspase-1 growth, X-gal OD620, 72 h; inhibition, % at 10 µM; 280,000 compounds, 0.61% hits; in the data active = inhibition mostly above about 24%, no sharp cut-off; inactive = mostly below about 32%
Yeast Mot1 SUMO = yeast SUMO pathway inhibition in dose response | 2,300 tested, under 10 active | S. cerevisiae Mot1-301 galactose growth, ATP luminescence, 24 h; -100 = growth of slx-deleted rescue strain | growth activity, percent, % at 42 µM | shares compounds with Mot1-301 SUMO;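 active = Signal drops as the depositor expects, and the fitted half-maximal dose is no more than ten times the top valid tested dose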;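 also: more negative values mean stronger growth rescue toward the control strain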
Starred values were filed as active, the others as inactive; nt = not tested or not shown; + = active, no number; [ ] = another dose, or the depositor's remark. This is a sample that favours compounds with a hit; in the whole collection about 1.8% have one here.

SMILES | NLRP3 yeast inh | Mot1-301 SUMO | PolyA inhibitor | NALP1 yeast inh | Yeast Mot1 SUMO
CC(=O)NC1CCCc2c1cnn2-c1ccc(C(C)(C)C)cc1 (stereo unspecified) | 19.6 | 48.3 | -2.3 | 3.5 | nt
O=C(COc1ccccc1Cl)NCCCNC(=O)c1ccncc1 | 11.4 | 9.3 | 4.6 | 17.3 | nt
O=C(CSc1nnc(NC(=O)CN2CCOCC2)s1)Nc1ccccc1 | -1.2 | + | -6.7 | -10.9 | -0.2
COC(=O)c1cc2n3ccccc3c(C)c(-c3ccccc3)c-2c1C(=O)OC | 13.6 | -0.8 | 17.4 | -14.9 | nt
COc1cccc(/C=N/NC(=O)CNC(=O)c2ccncc2)c1O | 3.6 | 11.5 | 8.9 | -13.9 | nt
Nc1[nH]c(=S)[nH]c(=O)c1-c1ccccc1 | 18.8 | -11.4 | nt | -12.2 | nt
Cc1cc(C(C)(C)C)oc1C(=O)Nc1ccc(CC(=O)O)cc1 | -3.1 | nt | 2.2 | 10.8 | nt
CC1OC(O[C@H]2CC[C@]3(C)C4C=C[C@]56OC[C@@]7(CC[C@@H](C)[C@H](C)C75)[C@H](O)C[C@@]6(C)[C@]4(C)CC[C@H]3C2(C)C)C(OC2OC(CO)C(O)C(O)C2OC2OCC(O)C(O)C2O)C(O)C1O (stereo partly specified) | nt | nt | 7.7 | 6.3 | nt
CC1=C(C)CS(=O)N(S(=O)(=O)c2ccc(Cl)cc2)C1 (stereo unspecified) | -15.9 | 724.2* | -15.9 | 2.4 | -1.5
C/C=C(/C)C(=O)OC1c2c(ccc3ccc(=O)oc23)OC(C)(C)C1OC(=O)/C(C)=C\C (stereo unspecified) | 17.6 | 729.8* | 0.9 | -1.4 | 1.1
OCCCc1nc2ccccc2n1CCc1ccccc1 | 12.5 | 23.2 | 10.4 | -9.8 | nt
Cc1csc(=O)n1CC(=O)OCC(=O)Nc1cc([N+](=O)[O-])ccc1Cl | 21.8 | 484.8* | 0.9 | nt | -0.1
CC(C)COC(=O)n1c(=O)oc2cc(S(=O)(=O)N3CCCCC3)ccc21 | 10.1 | -2.3 | -9.0 | 4.1 | nt
C=CSc1sc(Cl)c(N(C)C)c1[N+](=O)[O-] | 5.6 | 411.3* | -3.0 | -7.0 | -0.2
Cc1ccc(SCC(=O)Nc2ccc(S(=O)(=O)Nc3ncccn3)cc2)cc1 | 22.9 | 1.8 | 6.0 | -4.3 | nt
Cc1ccc(C)c(OCCCC(=O)N2CCOCC2)c1 | 8.4 | 688.8* | -3.0 | -12.9 | 1.3
COc1ccccc1CNS(=O)(=O)c1ccc2c(c1)CC(C)N2C(=O)C1CC1 (stereo unspecified) | 16.8 | 253.2 | -5.1 | 16.7 | nt
c1ccc(-c2csc(N3CCN(c4ccccn4)CC3)n2)cc1 | 4.2 | 698.9* | 4.6 | 9.9 | -0.5
COc1ccc(NC(=O)/C=C2\SC(=O)NC2=O)cc1 | 11.7 | -31.8 | 14.9 | 3.7 | nt
COc1ccc(C(=O)Sc2ccc(Cl)cc2)cc1OC | -31.4 | + | -2.7 | 2.1 | 0.0
CCCN1CCN(CC(=O)Nc2nc3ccccc3s2)CC1 | 16.9 | 130.5 | -6.9 | 13.9 | nt
NC(=O)NC(=O)Nc1ccccc1Cl | 0.4 | 170.3 | -11.3 | 18.1 | nt
COc1ccc(CCC(=O)Nc2ccc3c(c2)OCCO3)cc1 | 3.7 | -2.5 | -6.2 | 13.8 | nt
Cc1cc(C)n2c(-c3ccccc3Cl)nnc2n1 | -3.4 | -25.8 | -0.8 | 24.8 | nt
O=C(COc1ccc(Cl)cc1)NCCCNC(=O)c1ccccn1 | -10.4 | 564.8* | 22.1 | 6.8 | -0.2
SMILES | NLRP3 yeast inh | Mot1-301 SUMO | PolyA inhibitor | NALP1 yeast inh | Yeast Mot1 SUMO
CNc1cc(NS(=O)(=O)c2ccc(N)cc2)nc(NC)n1 | 13.7 | -11.2 | nt | nt | nt
Cc1nn(C)c(C)c1/C=N/NC(=O)C(C)(C)Oc1ccc(Cl)cc1 | 15.9 | 591.3* | 3.3 | 5.0 | 0.5
CCn1c(-c2ccccc2)c(C(=O)CC#N)c2ccccc21 | 4.2 | 373.3* | -5.8 | -7.3 | -0.4
CN(C(=O)c1ccc(-c2nn(C)c(=O)c3ccccc23)cc1)C1CCCCC1 | 0.5 | 736.3* | -2.0 | 8.3 | -0.1
Cn1c2ccccc2c(=O)c2ccc(-c3ccc4c(c3)OCO4)cc21 | 26.8 | -3.0 | 0.4 | 40.1 | nt
COCCNC(=O)C(=O)NCC1OCCN1C(=O)c1ccc(Cl)cc1 (stereo unspecified) | 0.2 | 525.5* | 15.2 | 21.9 | 1.0
Cc1noc(C)c1Cc1ccc(O)cc1 | -30.1 | 472.1* | 18.6 | 33.4 | -0.8
CC1(OC(=O)CCc2ccccc2)C(=O)C=C2C=C(c3ccc(C#N)cc3)N(C3CCCC3)C=C2C1=O (stereo unspecified) | 20.0 | 645.4* | -19.7 | nt | 0.2
COc1ccc(/C=C(/C#N)S(=O)(=O)c2ccc(C)cc2)cc1 | 1.6 | + | -20.9 | 10.0 | 0.2[21 µM]
COc1ccc(S(=O)(=O)O)cc1P(=O)(c1ccccc1)c1ccccc1 | 7.3 | 0.0 | -5.2 | 2.7 | nt
CCNC(=O)C1CC(=O)N(Cc2ccc3c(c2)OCO3)C(=Nc2ccc(F)cc2)S1 (stereo unspecified) | -7.4 | 780.6* | 17.7 | -7.4 | 0.6
COCCNS(=O)(=O)c1cc(C(=O)O)ccc1OC | 0.0 | 60.6 | -1.4 | 22.8 | nt
Cc1c(C(=O)c2ccc(F)cc2F)c2ccccn2c1CCC#N | 30.0 | 47.3 | -13.4 | 7.7 | nt
CC12CCC(=O)N1C(C(=O)Nc1cccc3ccccc13)CS2 (stereo unspecified) | 0.7 | -8.6 | 8.3 | 7.8 | nt
COC(=O)c1sccc1NC(=S)N1CCCCC1 | 10.3 | + | -14.6 | 22.5 | -0.1
O=S1(=O)CCN2C(Cc3ccc(SC(F)F)cc3)=CSC2=N1 | 0.6 | -16.1 | 14.8 | 0.6 | nt
C[C@@H]1O[C@@H]1P(=O)(O)O | 0.0 | 90.9 | nt | nt | nt
COc1ccc(NC(=O)Cn2c(=O)cnc3ccccc32)cc1S(=O)(=O)N1CCCCC1 | 11.5 | 427.9* | -15.3 | nt | 0.4
Cc1nn(C)cc1CNC(=O)C1CCC(=O)N(Cc2cccc(C(F)(F)F)c2)C1 (stereo unspecified) | 3.5 | 374.7* | -9.6 | -7.6 | -0.1
CCOC(=O)CCc1c(C)c2ccc(OC3CCCCC3=O)cc2oc1=O (stereo unspecified) | 8.2 | -15.0 | 15.2 | 21.5 | nt
CC(C)C(=O)Nc1ccc(NC(=S)NC(=O)c2ccccc2F)cc1 | 13.8 | 494.6* | 7.6 | 1.7 | 0.1
COc1ccc(C2C(C(C)=O)=C(O)C(=O)N2CCO)c(OC)c1 (stereo unspecified) | 14.2 | 893.0* | 10.5 | 5.9 | 0.9
COc1ccc(NS(=O)(=O)c2ccc(OCC(=O)N3CCOCC3)cc2)cc1Cl | 6.9 | + | 5.2 | 16.1 | 0.5
COc1cc(/C=N/NC2=NS(=O)(=O)c3ccccc32)cc(OC)c1OC | -1.7 | 629.7* | 14.3 | -6.5 | 0.2
CC(=O)NC1CCCN(O)C(=O)/C=C(\C)CCOC(=O)C(NC(C)=O)CCCN(O)C(=O)/C=C(\C)CCOC(=O)C(NC(C)=O)CCCN(O)C(=O)/C=C(\C)CCOC1=O (stereo unspecified) | 17.1 | 559.3* | -11.2 | 0.7 | -0.4
CC(=O)c1sc(N/N=C\c2ccc(Br)cc2)nc1C | -52.5 | -20.7 | 0.7 | 23.2 | nt
COc1cccc(NC(=O)CSc2ccc3nnc(CCNC(=O)c4ccccc4)n3n2)c1 | 16.2 | -6.0 | -9.3 | 6.0 | nt
COCCNC(=O)NC(=O)CSc1nc(C)c(C)c(C)n1 | -2.2 | 494.4* | 9.1 | -12.9 | 0.6
